Consider two compounds from the supplement of paper PMC11402862.

This experiment has as its system PPARalpha LBD (GAL4 fusion). Description: luciferase reporter transactivation, fold of solvent control; higher = stronger receptor activation. To be noted: HEK293T, exposure time: 24 h. The method, then: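 HEK293T cells were transiently transfected with a GAL4-DBD fused to the ligand-binding domain of a human nuclear receptor (PPARα, PPARγ, PPARδ, FXR, LXRα, PXR, RARα or CAR), the GAL4-(UAS)5-TK firefly luciferase reporter and a Renilla luciferase normalisation plasmid. Cells were exposed to compound for 24 h in 0.5% DMSO. Firefly/Renilla luciferase was expressed as fold of the solvent control (=1). Values are the mean of 2-3 biological replicates; receptor agonists were used as positive controls.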

For `O=C(O)C(F)(F)C(F)(F)F` [perfluoropropanoic acid], the luciferase reporter transactivation runs as follows: (concentration: 1 µM) 1.08; (concentration: 5 µM) 1.01; (concentration: 10 µM) 1.07; (concentration: 25 µM) 1.03; (concentration: 50 µM) 1.12; (concentration: 100 µM) 1.78. Further, the luciferase reporter transactivation stood at 1.42 (concentration: 250 µM) and 1.98 (concentration: 500 µM).

Take `NS(=O)(=O)C(F)(F)C(F)(F)C(F)(F)C(F)(F)C(F)(F)C(F)(F)C(F)(F)C(F)(F)F` [perfluorooctane sulfonamide]: the luciferase reporter transactivation (concentration: 1 µM) was found to be 0.788; the luciferase reporter transactivation (concentration: 2.5 µM) was 0.548; the luciferase reporter transactivation (concentration: 5 µM) came out at 0.904; the luciferase reporter transactivation (concentration: 10 µM) is 0.796; the luciferase reporter transactivation (concentration: 100 µM) amounted to 1.2.
